Assay results reported in PubChem BioAssay AID1259421 (Broad Institute, 2018).
“And” between values parts separate entries of the source, which are not always exact repeats. Identical values can stand only once. Hit rate of the full screen: of about 6,400 compounds, about 610 (9.5%) were called active. Cut-off read from the data, not from the text of the source: active = activity change below about -70%; inconclusive = no clear call, values can overlap the other calls; inactive = above that. Only a selection was taken, and actives are over-represented in it overall. The source holds several records for some structures; these can differ, active in one and inactive in another.

assay: T. gondii ME49Luc in HeLa cells, luciferase assay, 72 h, no IFN-y (AID 1259421); conditions: stronger effect = lower value, concentration not given here

Compound | activity change, negative = inhibition
Nc1[nH]nc2nc3ccccc3nc12 | 19.2% (inactive)
CC1CCCC(C)N1NC(=O)c1ccc(Cl)c(S(N)(=O)=O)c1 (stereo unspecified) | 15.9% (inactive)
CCCCC1C(=O)N(c2ccccc2)N(c2ccccc2)C1=O | 10.6% (inactive) and 30.2% (inactive) and 17.8% (inactive)
CNC(=O)c1cccc(NCC(=O)NCCc2ccc(OC)c(OC)c2)c1 | 16.5% (inactive)
NS(=O)(=O)c1cc2c(cc1Cl)NC(C(Cl)Cl)NS2(=O)=O (stereo unspecified) | 13.1% (inactive) and 33% (inactive)
Ac-PHSCN-NH2 | 12.4% (inactive)
Cc1ccc(S(N)(=O)=O)cc1 | 13.5% (inactive)
c1ccc(COCCCc2cnc[nH]2)cc1 | -41.7% (inactive) and 17.9% (inactive)
CCCCCCCC/C=C/CCCCCCCC(=O)NC(CO)Cc1ccc(O)cc1 (stereo unspecified) | 6.19% (inactive)
O=C(O)/C=C/c1ccc(-c2ccc(O)c(C34CC5CC(CC(C5)C3)C4)c2)cc1 | -96.6% (active)
CC(=O)O[C@]1(C(C)=O)CC[C@H]2[C@@H]3CCC4=CC(=O)CCC4=C3[C@@H](c3ccc(N(C)C)cc3)C[C@@]21C | -58.3% (inactive)
Cc1cccn2c(=O)c(-c3nn[nH]n3)cnc12 | 0.433% (inactive)
Nc1ccc(-c2cccc3c(=O)cc(N4CCOCC4)oc23)cc1 | 3.1% (inactive) and -4.84% (inactive)
COC(=O)c1ccccc1NC(=O)c1ccc(F)cc1 | 31.7% (inactive) and 41.2% (inactive)
CC(NCC(O)CP(=O)(O)CC1CCCCC1)c1ccc(Cl)c(Cl)c1 (stereo unspecified) | -2.11% (inactive)
O=C(O)c1ccc2c(c1)OCO2 | 16% (inactive)
COc1ccc(/C=C/c2cc(O)cc(O[C@@H]3O[C@H](CO)[C@@H](O)[C@H](O)[C@H]3O)c2)cc1 | 12.1% (inactive)
C[C@@H](Oc1cc(-n2cnc3ccc(CN4CCN(C)CC4)cc32)sc1C(N)=O)c1ccccc1C(F)(F)F | -75.7% (active)
O=C1C=CC(=O)C2=C1C1c3ccccc3C2c2ccccc21 | -2.66% (inactive)
O=C(Nc1ccccc1)c1ccccc1O | 110% (inactive) and 0.394% (inactive)
CC(C)n1nc(-c2cc3cc(O)ccc3[nH]2)c2c(N)ncnc21 | -50.4% (inactive)
COc1cc2c(cc1OC)Cc1cc(OC)c(OC)cc1Cc1cc(OC)c(OC)cc1C2 | 6.34% (inactive)
O=c1cc(N2CCNCC2)oc2c(-c3ccccc3)cccc12 | -75.1% (active) and -94.2% (active)
CO[C@H]1C=CO[C@@]2(C)Oc3c(C)c(O)c4c(O)c(c5c(c4c3C2=O)NC2(CCN(CC(C)C)CC2)N=5)=NC(=O)/C(C)=C\C=C/[C@H](C)[C@H](O)[C@@H](C)[C@@H](O)[C@@H](C)[C@H](OC(C)=O)[C@@H]1C | -31.1% (inactive)

Compound | activity change, negative = inhibition
CN1CCN(C2Cc3ccccc3Sc3ccc(Cl)cc32)CC1 (stereo unspecified) | 7.98% (inactive)
O=C1Nc2ccc(Br)cc2/C1=C/c1cc2c([nH]1)CCCC2 | 13.6% (inactive)
CC(C)CCNc1ncccc1C(=O)N1CCN(Cc2ccccc2)CC1 | 7.68% (inactive)
Nc1nc(NCC2CCC(CNS(=O)(=O)c3cccc4ccccc34)CC2)nc2ccccc12 (stereo unspecified) | -76.7% (active) and -41.2% (inactive)
O=C(NC1CCN(CCc2c[nH]c3ccccc23)CC1)c1ccccc1 | 10.9% (inactive)
CCNC(=O)C1OC(n2cnc3c(N)nc(NCCc4ccc(CCC(=O)O)cc4)nc32)C(O)C1O (stereo unspecified) | 1.12% (inactive)
COc1ccc2oc3ccccc3c(=O)c2c1 | 118% (inactive)
CCCCCCCC(=O)OCC(COC(=O)CCCCCCC)OC(=O)CCCCCCC | 13.9% (inactive)
COc1ccc(CNc2nc(N3CCC[C@H]3CO)ncc2C(=O)NCc2ncccn2)cc1Cl | -6.59% (inactive)
OCCN1CCN(CC/C=C2/c3ccccc3Sc3ccc(C(F)(F)F)cc32)CC1 | -74.2% (active)
OCc1cc2c(cn1)[nH]c1ccccc12 | 12.8% (inactive)
CC(=O)OCC(=O)[C@H]1CCC2C3CC=C4C[C@@H](O)CC[C@]4(C)C3CC[C@@]21C (stereo partly specified) | 7.77% (inactive)
C[C@@H]1CC2C3CCC4=CC(=O)C=C[C@]4(C)[C@@]3(F)[C@@H](O)C[C@]2(C)[C@@]1(O)C(=O)COP(=O)(O)O (stereo partly specified) | 0.571% (inactive) and -5.12% (inactive)
CCCC[C@@H](CC)COC(=O)C(C#N)=C(c1ccccc1)c1ccccc1 | -53.6% (inactive)
CCCCCCCCc1ccc(CCC(N)(CO)CO)cc1 | -79.3% (active) and -52.1% (inactive)
Cn1ncc(Cl)c1-c1cc(C(=O)N[C@H](CN)Cc2ccc(F)c(F)c2)oc1Cl | -80% (active)
CC(C)=CCC[C@](C)(O)[C@H]1CC[C@]2(C)[C@@H]1[C@H](O)C[C@@H]1[C@@]3(C)CC[C@H](O)C(C)(C)[C@@H]3[C@@H](O)C[C@]12C | 8.14% (inactive)
CNC(=O)C1OC(n2cnc3c(NCc4cccc(I)c4)ncnc32)C(O)C1O (stereo unspecified) | 5.36% (inactive)
COc1cc(Nc2ncc(F)c(Nc3ccc4c(n3)N(COP(=O)(O)O)C(=O)C(C)(C)O4)n2)cc(OC)c1OC | -77% (active)
CN1CCN(c2ccc3nc(-c4ccc5nc(-c6ccc(O)cc6)[nH]c5c4)[nH]c3c2)CC1 | -23.1% (inactive)
Cc1[nH]c2ccccc2c1CCNCc1ccc(/C=C/C(=O)NO)cc1 | -73.2% (active) and -76.5% (active)
CCOC(=O)N1CSCC1C(=O)O (stereo unspecified) | 0.0863% (inactive)
CC[C@H](CO)Nc1nc(Nc2cccc(-c3ccccn3)c2)c2ncn(C(C)C)c2n1 | -72.2% (active)
Nc1ncnc2c1ncn2[C@@H]1O[C@H](CO)[C@@H](O)[C@H]1O | 6.4% (inactive)

Compound | activity change, negative = inhibition
Cc1cc(C(C)Nc2ccccc2)c2nc(N3CCOCC3)cc(=O)n2c1 (stereo unspecified) | 14.5% (inactive)
Cc1nnc(C(C)C)n1C1CC2CCC(C1)N2CC[C@H](NC(=O)C1CCC(F)(F)CC1)c1ccccc1 (stereo partly specified) | 10.7% (inactive) and 30.6% (inactive)
NCCCCN(Cc1nc2ccccc2[nH]1)[C@H]1CCCc2cccnc21 | 25.8% (inactive)
O=C(N[C@@H]1CC[C@@H](c2cccc(F)c2F)CN(CC(F)(F)F)C1=O)N1CCC(n2c(=O)[nH]c3ncccc32)CC1 | 5.74% (inactive)
CC(=O)c1ccc2c(c1)[C@@H]1C=CC[C@@H]1[C@H](c1cc3c(cc1Br)OCO3)N2 | -79.7% (active)
CC(CCC(=O)O)[C@H]1CCC2C3C(=O)C[C@@H]4CC(=O)CC[C@]4(C)C3CC(=O)[C@@]21C (stereo partly specified) | 4.28% (inactive) and -3.38% (inactive)
Cc1cccc(/C=C/c2ccccc2)n1 | 35.7% (inactive)
Clc1ccc(CCCOCCCN2CCCCC2)cc1 | 2.37% (inactive)
COc1cccc(NC(=O)/C=C/c2ccc(Cl)cc2)c1 | 290% (inactive) and 329% (inactive)
CC1(C)CCC(C)(C)c2cc(Cn3cccn3)c(/C=C/c3ccc(C(=O)O)cc3)cc21 | 15.2% (inactive)
CCOC(=O)c1cc(C#N)c(N2CCC(C(=O)NS(=O)(=O)Cc3ccccc3)CC2)nc1C | 13.4% (inactive)
COC(=O)c1cc(OC)c2c(c1-c1c(C(=O)OC)cc(OC)c3c1OCO3)OCO2 | 11.4% (inactive)
COc1cc(/C=C(/C#N)C(N)=O)cc(CSc2nc3ccccc3s2)c1O | 0.785% (inactive)
COc1ccc(-c2cnc3c(-c4cccc5ncccc45)cnn3c2)cc1 | 2.75% (inactive)
CNC(=O)c1c(-c2ccc(F)cc2)oc2cc(N(CCO)S(C)(=O)=O)c(C3CC3)cc12 | 4.4% (inactive)
COc1cc2c(cc1OC)C(C(C(=O)N(CCc1ccc(OC)c(OC)c1OC)CCc1ccc(OC)c(OC)c1OC)c1ccccc1)=NCC2 (stereo unspecified) | 23.5% (inactive)
COc1ccc(CCCn2ncc3c2nc(N)n2nc(-c4ccco4)nc32)cc1 | -11.7% (inactive)
Cc1cccc(Nc2nc(-c3ccncc3)cs2)c1 | 107% (inactive)
CN1C[C@H]2C[C@@H]1CN2c1cc2c(cc1F)c(=O)c(C(=O)O)cn2C1CC1 | 7.36% (inactive)
N#C/C(=C\c1ccc(O)c(O)c1)C(=O)OCCc1cccs1 | 2.66% (inactive)
Cc1c(O)c(=O)n(-c2ccccc2)n1C | -80.6% (active) and 1.34% (inactive)
N[C@H](Cc1cc(I)c(Oc2ccc(O)c(I)c2)c(I)c1)C(=O)O | 2.18% (inactive) and -1.07% (inactive)
Nc1c2ccccc2nc2ccccc12 | -47.3% (inactive) and -70.8% (active) and 3.45% (inactive)
